Most compounds without a hit are left out; they make up all but 2.8% or so of the library.
EWS-Fli block: inhibitors of EWS/Fli oncoprotein transcriptional activity | A673 NR0B1-luciferase reporter, viability-normalised | inhibition, % at 12.6 µM | 350,000 tested, 0.67% active | AID 651661;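 active = mean inhibition of at least 50% after viability correction, with every replicate also passing that limit; inconclusive = mean reaches 50% but only one of two replicates passes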;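 note: firefly luciferase signal divided by Alamar Blue viability fluorescence both relative to DMSO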
TWEAK-Fn14 inh: TWEAK-Fn14 signaling inhibition | 360,000 tested, 2% active | AID 1159606 | TWEAK-stimulated Fn14 reporter cells, luciferase luminescence, 8 h | inhibition, % at 10 µM; in the data active = inhibition above about 50%
TROY NFkB inh: inhibitors of TROY-dependent NF-kB signaling; Q293 LMP1-TROYcd NF-kB luciferase reporter, 4 h; 360,000 tested, 0.98% active; inhibition, % at 10 µM;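 active = compounds whose plate-normalised and pattern-corrected inhibition of the luciferase reporter signal at the single screening dose is 50% or more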
PAX8 inh HTS: lowers PAX8-driven luciferase in RMG-I cells; RMG-I TPO-luciferase reporter, SteadyGlo, 24 h; 360,000 tested, 1.2% active; inhibition, % at 12.6 µM;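 active = mean replicate inhibition at least 60% with every replicate also reaching 60%; inconclusive = only one of the two criteria is met; inactive = mean below 60% and not all replicates reaching 60%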;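 note: luciferase light reporting Pax8 driven TPO promoter activity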
LGR2 antag: blocks bursicon-induced cAMP signaling via Drosophila LGR2; inhibition, % at 9.99 µM; 380,000 tested, 0.35% active; HEK293 LGR2, CRE-luciferase, bursicon-stimulated, 4 h;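 active = drop in luminescence signal, shown as inhibition above about 50% in the replicate tests, limit read from the data, passing the limit was not always enough; inconclusive = probably only some replicates passing the limit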;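 note: agonist challenge used bursicon conditioned medium at about half maximal strength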
A number is an active result; n = inactive; u = inconclusive; x = no result shown.

SMILES	EWS-Fli block	TWEAK-Fn14 inh	TROY NFkB inh	PAX8 inh HTS	LGR2 antag
Cc1ccc(C(=O)c2no[n+]([O-])c2C(=O)c2ccc(C)cc2)cc1	u	53	n	n	n
Cc1ccc(NC(=O)CN(C)CC(=O)Nc2cccc(F)c2)cc1S(=O)(=O)N1CCCCCC1	n	50.3	50.4	n	n
O=C(COc1ccccc1[N+](=O)[O-])Nc1cccnc1	n	n	n	n	n
O=[N+]([O-])c1ccccc1S(=O)NCc1c(Cl)cccc1Cl (configuration not stated)	n	n	55	n	n
COc1ccc2c3c(n(C)c2c1)[C@@H](CO)N(C)CC31CN(C(=O)NC(C)C)C1	n	x	x	x	n
O=Nc1ccc(O)c2ncccc12	72	55	n	n	n
NS(=O)(=O)c1ccc(CCNC(=O)/C=C/c2ccc(S(=O)(=O)N3CCOCC3)cc2)cc1	n	83.8	n	n	n
COc1ccc(NS(=O)(=O)c2ccc3nc(COc4cccc5ccccc45)[nH]c3c2)cc1	x	59	n	x	n
COc1ccccc1C(=O)Oc1cc(N)n(S(=O)(=O)c2ccc(C)cc2)n1	x	n	n	n	x
CCCCCc1cc(=O)oc2c(C(CCN3CCCC3)c3ccc(N(C)C)cc3)c(OC)cc(OC)c12 (configuration not stated)	n	n	n	n	n
Cc1noc(C)c1NC(=O)NCC[C@H]1CC[C@@H](NC(=O)Nc2cccc(F)c2)[C@@H](CO)O1	n	x	x	n	n
CCN(CC)S(=O)(=O)c1cccc(-c2nnc(SCc3nc4ccccc4s3)o2)c1	x	n	57	x	x
CCc1cc(-c2[nH]ncc2-c2ccc(OC)cc2)c(O)cc1O	n	64	n	n	n
CCOc1ccc(N=Cc2c(C)[nH]n(-c3nc4ccccc4[nH]3)c2=O)cc1	n	n	n	n	63.1
CCCNC(=O)N1CC2(CCN(C(=O)C3CCC3)CC2)c2c([nH]c3cc(OC)ccc23)[C@@H]1CO	n	x	x	n	n
Cc1noc(C)c1S(=O)(=O)N(C)C[C@H]1Oc2ccc(NC(=O)Cc3ccccc3)cc2CC(=O)N([C@H](C)CO)C[C@H]1C	n	x	x	n	n
CCOC(=O)C1CCN(C(C(=O)Nc2ccc3c(c2)OCCO3)c2ccccc2)CC1 (configuration not stated)	x	n	n	x	n
O=C(Nc1ccc(N2CCOCC2)c(Cl)c1)c1ccc([N+](=O)[O-])o1	n	n	n	71	n
O=C(Nc1ccc2c(c1)[C@H]1C[C@H](CC(=O)N3CCOCC3)O[C@@H](CO)[C@H]1O2)NC1CCCC1	n	x	x	n	n
C[C@H](CO)N1C[C@H](C)[C@@H](CN(C)S(C)(=O)=O)Oc2cc(C#CCN(C)C)ccc2S1(=O)=O	n	x	x	x	n
Cc1ccccc1N(Cc1cc(=O)[nH]c2ccccc12)C(=O)CCl	n	69.7	n	82.7	n
Cc1noc(C)c1S(=O)(=O)Nc1ccc2c(c1)C(=O)N([C@H](C)CO)C[C@@H](C)[C@@H](CN(C)Cc1ccc(C(F)(F)F)cc1)OCCCC[C@H](C)O2	x	x	x	85.6	n
C[C@H]1CN([C@@H](C)CO)C(=O)c2cccc(NC(=O)C3CC3)c2O[C@@H]1CN(C)Cc1ccc(C(=O)O)cc1	n	x	x	n	n
O=C1NC[C@H](CCCCN2C[C@H](Cc3ccccc3)N(CCC3CCCCC3)C(=O)C2=O)N(CCC2CCCCC2)C1=O	n	n	77	n	n
COc1ccccc1N(C)S(=O)(=O)c1ccc(C(=O)NCCc2ccc(F)cc2)cc1	n	53	n	n	n
SMILES	EWS-Fli block	TWEAK-Fn14 inh	TROY NFkB inh	PAX8 inh HTS	LGR2 antag
CC(=O)/C(=N\Nc1ccccc1)Sc1cccc2cccnc12	x	n	n	x	n
NCC[C@H]1CC[C@H](NC(=O)c2ccccc2F)[C@H](CO)O1	x	x	x	x	n
C[C@H]1CN([C@@H](C)CO)C(=O)Cc2cc(NS(=O)(=O)c3ccc(F)cc3)ccc2O[C@@H]1CN(C)Cc1ccc(-c2ccccc2)cc1	n	x	x	n	n
CCOc1cc(N(CC)CC)ccc1/C=C(/C#N)c1nc2ccccc2[nH]1	x	69	60	x	x
c1ccc2nc(-c3nc4ccccc4[nH]3)ccc2c1	x	82	n	x	x
COc1ccc(S(=O)(=O)Nc2cc(SCC(=O)O)c(O)c3ccccc23)cc1	n	92.8	50.9	n	n
CN(C(=O)COc1ccccc1C(=O)NCCOc1ccccc1)c1ccccc1	x	88	62	74	88
COc1ccc2c3c(n(C)c2c1)[C@@H](CO)N(C(=O)CN1CCOCC1)CC31CN(Cc2ccncc2)C1	n	x	x	x	n
O=C(Nc1ccc2c(c1)OCCO2)C1CCCN(S(=O)(=O)Cc2ccccc2)C1 (configuration not stated)	x	54.2	n	x	x
COc1ccc(S(=O)(=O)Nc2ccc3c(c2)CC(=O)N([C@@H](C)CO)C[C@H](C)[C@H](CN(C)S(=O)(=O)c2cccs2)O3)cc1	n	x	x	n	n
CCc1cc2c(COC(=O)c3cc(S(=O)(=O)N4CCOCC4)ccc3F)cc(=O)oc2cc1O	n	n	n	n	59
CN(C)CCCN(C(=O)/C=C/c1cccs1)c1nc2ccc(F)cc2s1	n	n	n	n	n
N#CC(c1cccc(Cl)c1)c1ccc2c(C(F)(F)F)cc(C(F)(F)F)nc2n1 (configuration not stated)	x	n	64	x	x
